Source: PubChem BioAssay (EPA / NIEHS)
The source made the active and inactive calls. Rule for the calls: active = hit-call score of the fitted dose curve at least 0.9, where 1 is the maximum; inactive = score below 0.9.

The molecules below were run against Myc proto-oncogene protein (Homo sapiens) (UniProt P01106) (assay: ATG_Myc_CIS: Attagene CIS-FACTORIAL HepG2 Assay for human Myelocytomatosis (Myc) Proto-Oncogene Transcription Factor (AID 2282990)). Conditions: HepG2, Attagene cis-reporter transcription factor activity; actives raise or lower the signal.
Myc proto-oncogene protein (Homo sapiens), sequence (P01106 whole entry, looked up): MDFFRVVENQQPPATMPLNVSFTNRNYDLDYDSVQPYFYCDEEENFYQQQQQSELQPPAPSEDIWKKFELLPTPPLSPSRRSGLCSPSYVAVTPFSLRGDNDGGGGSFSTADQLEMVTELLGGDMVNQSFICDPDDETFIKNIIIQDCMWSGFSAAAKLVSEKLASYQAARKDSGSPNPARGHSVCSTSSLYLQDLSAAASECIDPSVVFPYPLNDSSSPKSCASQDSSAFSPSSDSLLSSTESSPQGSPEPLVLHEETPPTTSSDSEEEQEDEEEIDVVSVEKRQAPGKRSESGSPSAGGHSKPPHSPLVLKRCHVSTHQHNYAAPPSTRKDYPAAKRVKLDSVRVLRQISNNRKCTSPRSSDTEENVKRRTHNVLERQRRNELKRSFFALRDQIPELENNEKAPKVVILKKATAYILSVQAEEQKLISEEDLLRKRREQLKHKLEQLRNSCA
Method: ATG_CIS is a cell-based, multiplexed-readout assay that uses HepG2, a human liver cell line, with measurements taken at 24 hours after chemical dosing in a 24-well plate.ATG_Myc_CIS is one of 52 assay component(s) measured or calculated from the ATG_CIS assay. It is designed to make measurements of mRNA induction, a form of inducible reporter, as detected with fluorescence intensity signals by Reverse transcription polymerase chain reaction (RT-PCR) and Capillary electrophoresis technology.Data from the assay component ATG_Myc_CIS was analyzed into 1 assay endpoint. This assay endpoint, ATG_Myc_CIS, was analyzed with bidirectional fitting relative to DMSO as the negative control and baseline of activity. Using a type of inducible reporter, measures of mRNA for gain or loss-of-signal activity can be used to understand the reporter gene at the transcription factor-level as they relate to the gene MYC. Furthermore, this assay endpoint can be referred to as a primary readout, because this assay has produced multiple assay endpoints where this one serves a reporter gene function. To generalize the intended target to other relatable targets, this assay endpoint is annotated to the dna binding intended target family, where the subfamily is basic helix-loop-helix leucine zipper.
Human liver HepG2 cells are transiently transfected with multiple reporter transcription units (MRTUs) in 6-well plates using FuGene 6 reagent (Roche; 3 ml FuGene/1 mg DNA). The MRTU constructs are regulated by a cis-regulating element (promoter). […] A major difference between the CIS and TRANS system is that in CIS activities of endogenous TFs are measured, whereas the TRANS assay evaluates changes in activities of exogenous, chimeric NR-Gal4 proteins. […] At the end of 24 hour incubation, total RNA was isolated using TriZol reagent (Invitrogen). The isolated RNA is then reverse-transcribed using oligo(dT) primer and Mo-MLV reverse transcriptase (Invitrogen) with DNAse I (Ambion) treatment for 30 min. The one-tenth of the produced cDNA was amplified by PCR using Taq DNA polymerase (Invitrogen) and two reporter sequence-specific primers. The PCR products were fluorescently labeled by primer extension with 6-arboxyfluorescein (6-FAM) 5'-labeled reporter sequence-specific primer (2 min at 95 C, 20 s at 68 C and 10 min at 72 C) and these products were digested with 5U of HpaI (New England Biolabs) for 2h at 37 C. The fragments were purified using Qiaquick PCR columns (Qiagen), analyzed on an ABI 3130xL genetic analyzer (Applied Biosystems) with peak positions identified by using a set of X-rhodamine (ROX)-labeled MapMarker1000 molecular weight standards (BioVentures). The raw capillary electrophoresis data was processed using Attagraph software (Attagene).

outcome, inactive:
O=Cc1ccccc1S(=O)(=O)O
CC(C)(N=C=O)c1cccc(C(C)(C)N=C=O)c1
CCCC(C)=O
O=C(Nc1ccc2c(O)c(N=Nc3ccc(N=Nc4ccc(S(=O)(=O)O)cc4)cc3)c(S(=O)(=O)O)cc2c1)c1ccccc1
O=C1CCCC=CCCCCCCCCCC1
Cc1cc(CCC(=O)OCCOCCOCCOC(=O)CCc2cc(C)c(O)c(C(C)(C)C)c2)cc(C(C)(C)C)c1O
CC1(C)O[C@@H]2C[C@H]3[C@@H]4CCC5=CC(=O)C=C[C@]5(C)[C@@]4(F)[C@@H](O)C[C@]3(C)[C@]2(C(=O)CO)O1
O=C1NC2NC(=O)NC2N1 (stereo not given)
ClC(c1ccccc1)(c1ccccc1)c1ccccc1
Brc1ccc(Br)c(Br)c1
O=CCc1ccccc1
Oc1ccc2cc(SSc3ccc4cc(O)ccc4c3)ccc2c1
C1CCCCC1
COc1ccccc1[N+](=O)[O-]
C=C(C)[C@H]1CC=C(C)C(=O)C1
C=C(C)CNCC
CCCCC(CC)COC(C)=O (stereo not given)
CCCOCCO
COc1cccc(OC)c1O
CCCCCCCCCCCCCCN(CCO)CCO
O=C(O)c1cccnc1C(=O)O
CCCCCCC(O)CCCCCCCCCCC(=O)O (stereo not given)
O=C(O)COCC(=O)O
COc1ccc(COC(C)=O)cc1
CCc1ncc(C)[nH]1
CCCCCCCCCCCCCC(=O)OCC(O)CO (stereo not given)
c1ccc2[nH]cnc2c1
Nc1ccccc1[N+](=O)[O-]
CCCC(=O)OC(C)(C)Cc1ccccc1
CC(C)CCOC(=O)c1ccccc1
COC(=O)c1ccc(OC)cc1
ON=C1CCCCC1
O=c1[nH]c(=O)c2cn[nH]c2[nH]1
CSCCC=O
O=C1OC(=O)c2c(Cl)c(Cl)c(Cl)c(Cl)c21
CC(=O)CC(=O)Nc1ccccc1
CS(=O)(=O)c1ccc(C2=C(c3ccccc3)C(=O)OC2)cc1
Cc1c(OCC(F)(F)F)ccnc1CS(=O)c1nc2ccccc2[nH]1 (stereo not given)
C=CC(=O)OCCC#N

AC50, active:
CCCCN(CCCC)C(=O)N(CCCC)CCCC 48.7 µM
